# Measurements reported in PubChem BioAssay (Tox21).
# Inconclusive results are not listed. Entries that show only a call come without a potency. Unmarked numbers belong to inactive results. Calls of active or inactive are those of the source. Unless noted, calls come from the whole dose curve; as a rule, active = well fitted curve in the direction sought with a large enough effect in the repeat runs; inconclusive = weak or mixed curves; inactive = no such curve, though single readings can be large; an effect the other way counts as inactive or inconclusive.
# Key:
# [1] = qHTS assay to identify small molecule antagonists of the vitamin D receptor (VDR) signaling pathway - cell viability counter screen (AID 743225); note: nearly all actives have a fitted effect of over 50% in size
# In short: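 Cytotoxicity toward the VDR-bla HEK 293T line was scored by ATP-based CellTiter-Glo luminescence, read in the wells already used for the beta-lactamase readout after 16 h compound treatment under 3 nM 1-alpha,25-dihydroxyvitamin D3 stimulation.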
# [2] = qHTS assay to identify small molecule agonists of the NFkB signaling pathway (AID 1159509; active = well fitted curve in the direction sought with a large enough effect in the signal ratio in the repeat runs, not every such curve was filed as active; the % refers to the signal ratio; note: series mostly up to about 61 µM)
# In short: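 NFkB-bla ME-180 cells carry a beta-lactamase reporter under an NF-kB response element. They were plated overnight, then exposed to compounds for 5 h at 37 C. Read-out is LiveBLAzer FRET after 1.5 hr at room temperature (405 nm excitation; 460/530 nm emission).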
# [3] = qHTS assay to identify small molecule agonists of the NFkB signaling pathway - cell viability counter screen (AID 1159515; calls by dose curve; note: series mostly up to about 61 µM; nearly all actives have a fitted effect of over 55% in size)
# In short: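 NFkB-bla ME-180 cells, 2,000/well, plated overnight at 37 C; compound added for 5 hr at 37 C. Viability read in the same wells as the bla reporter, by CellTiter-Glo luminescence after 30 min at room temperature.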
# [4] = qHTS assay to identify small molecule agonists of the endoplasmic reticulum stress response signaling pathway (AID 1159516; active = well fitted activation curve with a large enough effect in the signal ratio in the repeat runs, not every such curve was filed as active; the % refers to the signal ratio)
# In short: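 CellSensor ESRE-bla HeLa cells, 1,500 per well, plated overnight, then exposed to compounds for 5 hr at 37 C. Beta-lactamase reporter read with LiveBLAzer B/G FRET substrate after 2 hr at room temperature, 405 nm excitation, 460 and 530 nm emission.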
# [5] = qHTS assay to identify small molecule antagonists of the retinoid-related orphan receptor gamma (ROR-gamma) signaling pathway - cell viability counter screen (AID 1159520); note: nearly all actives have a fitted effect of over 50% in size
# In short: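 Cytotoxicity was read from cellular ATP (CellTiter-Glo luminescence) after 16 hr at 37 C with 1 uM doxycycline induction. The inducer was added 2 hr after compound transfer to Tet-on ROR gamma CHO cells.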
# [6] = target: Nuclear receptor ROR-gamma (Homo sapiens) (UniProt P51449); assay: qHTS assay to identify small molecule antagonists of the retinoid-related orphan receptor gamma (ROR-gamma) signaling pathway (AID 1159521;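 note: CHO cells with doxycycline inducible ROR-gamma driving an RORE luciferase reporter; top concentration of the series differs between compounds; nearly all actives have a fitted effect of over 50% in size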)
# In short: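 Readout: ONE-Glo luciferase luminescence, 30 min at room temperature. System: Tet-on RORγ CHO, RORE-LUC. Sequence: compound 2 h, doxycycline 1 uM final, 16 h at 37 C.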
# [7] = qHTS assay to identify small molecule agonists of the AP-1 signaling pathway - cell viability counter screen (AID 1159525; calls by dose curve; note: nearly all actives have a fitted effect of over 55% in size)
# In short: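 Luminescent ATP readout (Cell Titer Glo, 30 min RT), normalised to DMSO and tetra n-octyl ammonium bromide controls. Cells were ME-180 AP-1-bla in 0.5% dialyzed FBS Opti-MEM, with a 5 h, 37 °C compound exposure.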
# [8] = qHTS assay to identify small molecule agonists of the AP-1 signaling pathway (AID 1159526; calls by dose curve)
# [9] = target: Retinoic acid receptor RXR-alpha (Homo sapiens) (UniProt P19793); assay: qHTS assay to identify small molecule agonists of the RXR signaling pathway (AID 1159527; calls by dose curve; note: nearly all actives have a fitted effect of over 35% in size; note: potency is the fitted concentration of half-maximal effect)
# In short: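 Reporter activation is measured as beta-lactamase activity via FRET substrate cleavage (emission 460/530 nm) in HEK 293T cells expressing an RXR-alpha-driven bla construct, following 16 hr compound exposure at 37 C.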
# [10] = qHTS assay to identify small molecule agonists of the RXR signaling pathway - cell viability counter screen (AID 1159529); note: series mostly up to about 77 µM; nearly all actives have a fitted effect of over 50% in size
# In short: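 Tox21 10K compounds were tested for cytotoxicity against GeneBLAzer RXR-alpha HEK 293T cells grown in 2% charcoal-stripped FBS. Exposure lasted 16 hr at 37 C, 5% CO2; viability read by CellTiter-Glo luminescence.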
# [11] = qHTS assay to identify small molecule antagonists of the retinoid acid receptor (RAR) signaling pathway - cell viability counter screen (AID 1159551); note: nearly all actives have a fitted effect of over 35% in size
# In short: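 C3RL4 RARE-luciferase cells, 1,000/well, incubated overnight, then dosed with compound plus 1 uM retinol (final). After 6 hr at 37 C, viability read by CellTiter-Glo ATP luminescence following 30 min at room temperature.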
# [12] = qHTS assay to identify small molecule agonists of the retinoic acid receptor (RAR) signaling pathway (AID 1159553); note: potency is the fitted concentration of half-maximal effect
# In short: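 C3RL4 RARE-luciferase cells were seeded at 1,000/well and grown overnight at 37 C, then exposed to compounds for 6 hr at 37 C, 5% CO2. Luciferase reagent was added and luminescence was read after 30 min at room temperature.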
# [13] = qHTS assay to identify small molecule antagonists of the estrogen related receptor (ERR) signaling pathway from Tox21 library - cell viability counter screen (AID 1224834); note: nearly all actives have a fitted effect of over 30% in size; note: potency is the fitted concentration of half-maximal effect
# In short: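 ERR reporter cells, 2,000 per well, rested 6 h, then exposed to compound in DMSO for 17.5 hours at 37 C. Viability read as fluorescence after 30 min with CellTiter-Fluor.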
# [14] = qHTS assay to identify small molecule antagonists of the retinoic acid receptor (RAR) signaling pathway (AID 1159552; note: nearly all actives have a fitted effect of over 50% in size)
# In short: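 Overnight-plated C3RL4 reporter cells get compound, then retinol to 1 uM final; plates sit 6 hr at 37 C, 5% CO2. A luciferase reagent is added and light output recorded after 30 min at room temperature.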
# Sequence of Retinoic acid receptor RXR-alpha (Homo sapiens) (P19793 whole entry, looked up): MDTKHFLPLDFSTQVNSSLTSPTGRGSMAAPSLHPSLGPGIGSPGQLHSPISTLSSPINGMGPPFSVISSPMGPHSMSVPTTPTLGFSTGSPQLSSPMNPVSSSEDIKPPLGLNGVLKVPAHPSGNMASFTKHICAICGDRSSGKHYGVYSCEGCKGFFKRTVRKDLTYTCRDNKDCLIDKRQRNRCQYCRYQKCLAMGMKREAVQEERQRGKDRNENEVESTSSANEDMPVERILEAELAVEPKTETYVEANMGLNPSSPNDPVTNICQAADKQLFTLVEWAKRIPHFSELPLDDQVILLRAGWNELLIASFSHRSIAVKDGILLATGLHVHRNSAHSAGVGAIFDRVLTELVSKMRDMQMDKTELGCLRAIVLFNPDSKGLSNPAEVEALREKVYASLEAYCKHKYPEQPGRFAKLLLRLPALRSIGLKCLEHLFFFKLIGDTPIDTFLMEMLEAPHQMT
compound,measurement,setting,value
Cc1c[nH]c2ccccc12,Potency,[1],inactive
same,outcome,[2],inactive
same,Potency,[3],inactive
same,Potency,[4],inactive
same,Potency,[5],inactive
same,Potency,[6],inactive
same,Potency,[7],inactive
same,outcome,[8],inactive
same,Potency,[9],inactive
same,Potency,[10],inactive
same,Potency,[11],inactive
same,Potency,[12],inactive
same,Potency,[13],inactive
CSCC[C@H](NC(=O)[C@H](Cc1c[nH]c2ccccc12)NC(=O)CCNC(=O)OC(C)(C)C)C(=O)N[C@@H](CC(=O)O)C(=O)N[C@@H](Cc1ccccc1)C(N)=O,Potency,[1],inactive
same,outcome,[2],inactive
same,Potency,[3],inactive
same,Potency,[4],inactive
same,Potency,[5],inactive
same,Potency,[6],inactive
same,Potency,[7],inactive
same,outcome,[8],inactive
same,Potency,[9],inactive
same,Potency,[10],inactive
same,Potency,[11],inactive
same,Potency,[14],inactive
same,Potency,[12],inactive
same,Potency,[13],inactive
CCC(Cl)CC(Cl)C(Cl)C(Cl)C(Cl)C(C)Cl (stereo not given),"viability change, negative = cytotoxic",[1],6.69% [at 15.1 µM]
same,activation,[2],-0.489% [at 15.1 µM]
same,"activity, negative = cytotoxic",[3],0.94% [at 15.1 µM]
same,activation,[4],-4.87% [at 15.1 µM]
same,"activity, negative = cytotoxicity",[5],0.516% [at 19 µM]
same,"activity change, negative = inhibition",[6],79.2% [at 19 µM]
same,"viability change, negative = cytotoxic",[7],-14.2% [at 15.8 µM]
same,activation,[8],9.95% [at 15.8 µM]
same,activation,[9],-0.0074% [at 15.8 µM]
same,"activity change, negative = cytotoxicity",[10],-9.76% [at 15.8 µM]
same,"activity change, negative = cytotoxicity",[11],0.117% [at 19 µM]
same,"activity, negative = inhibition",[14],84.9% [at 19 µM]
same,Potency,[12],0.133 µM (active)
same,"viability change, negative = cytotoxic",[13],-2.15% [at 19 µM]
CC[C@H]1OC(=O)[C@H](C)[C@@H](O[C@H]2C[C@@](C)(OC)[C@@H](O)[C@H](C)O2)[C@H](C)[C@@H](O[C@@H]2O[C@H](C)C[C@H](N(C)C)[C@H]2O)[C@](C)(O)C[C@@H](C)/C(=N\OCOCCOC)[C@H](C)[C@@H](O)[C@]1(C)O,outcome,[2],inactive
same,Potency,[3],inactive
same,Potency,[4],inactive
same,Potency,[5],inactive
same,Potency,[6],inactive
same,Potency,[7],inactive
same,outcome,[8],inactive
same,Potency,[9],inactive
same,Potency,[10],inactive
same,Potency,[11],inactive
same,Potency,[12],inactive
same,Potency,[13],14.3 µM (active)
CCSC(=O)N(CC)CC,Potency,[1],inactive
same,outcome,[2],inactive
same,Potency,[3],inactive
same,Potency,[4],inactive
same,Potency,[5],inactive
same,Potency,[6],inactive
same,Potency,[7],inactive
same,outcome,[8],inactive
same,Potency,[9],inactive
same,Potency,[10],inactive
same,Potency,[11],inactive
same,Potency,[13],inactive
O=C(C(=O)c1ccco1)c1ccco1,Potency,[1],inactive
same,outcome,[2],inactive
same,Potency,[3],inactive
same,Potency,[4],inactive
same,Potency,[5],inactive
same,Potency,[6],inactive
same,Potency,[7],inactive
same,outcome,[8],inactive
same,Potency,[9],inactive
same,Potency,[10],inactive
same,Potency,[11],inactive
same,Potency,[13],inactive
c1ccc2sc(SSc3nc4ccccc4s3)nc2c1,Potency,[1],inactive
same,outcome,[2],inactive
same,Potency,[3],inactive
same,Potency,[4],inactive
same,"activity, negative = cytotoxicity",[5],-8.11% [at 19 µM]
same,"activity change, negative = inhibition",[6],7.93% [at 19 µM]
same,"viability change, negative = cytotoxic",[7],-2.35% [at 15.8 µM]
same,activation,[8],15.6% [at 15.8 µM]
same,activation,[9],-16% [at 15.8 µM]
same,"activity change, negative = cytotoxicity",[10],-2.29% [at 15.8 µM]
same,"activity change, negative = cytotoxicity",[11],0.484% [at 19 µM]
same,"viability change, negative = cytotoxic",[13],0.18% [at 19 µM]
CC[C@@H](CO)NCCN[C@@H](CC)CO,Potency,[1],inactive
same,outcome,[2],inactive
same,Potency,[3],inactive
same,Potency,[4],inactive
same,Potency,[5],inactive
same,Potency,[6],inactive
same,Potency,[7],inactive
same,outcome,[8],inactive
same,Potency,[9],inactive
same,Potency,[10],inactive
same,Potency,[14],inactive
same,Potency,[12],inactive
same,Potency,[13],inactive
CC(C)C(=O)OCCOc1ccccc1,Potency,[1],inactive
same,outcome,[2],inactive
same,Potency,[3],inactive
same,Potency,[4],inactive
same,Potency,[5],inactive
same,Potency,[6],inactive
same,Potency,[7],inactive
same,outcome,[8],inactive
same,Potency,[10],inactive
same,Potency,[11],inactive
same,Potency,[14],inactive
same,Potency,[12],inactive
same,Potency,[13],inactive
BrC(Br)C(Br)Br,Potency,[1],inactive
same,outcome,[2],inactive
same,Potency,[3],inactive
same,Potency,[4],inactive
same,Potency,[5],inactive
same,Potency,[6],inactive
same,Potency,[7],inactive
same,outcome,[8],inactive
same,Potency,[9],inactive
same,Potency,[10],inactive
same,Potency,[14],inactive
same,Potency,[12],inactive
same,Potency,[13],inactive
C[C@@H]1C[C@H]2[C@@H]3CCC4=CC(=O)C=C[C@]4(C)[C@@]3(F)[C@@H](O)C[C@]2(C)[C@@]1(O)C(=O)COP(=O)(O)O,Potency,[1],inactive
same,outcome,[2],inactive
same,Potency,[3],inactive
same,Potency,[4],inactive
same,Potency,[5],inactive
same,Potency,[6],inactive
same,Potency,[7],inactive
same,outcome,[8],inactive
same,Potency,[9],inactive
same,Potency,[10],inactive
same,Potency,[11],inactive
same,Potency,[13],inactive
O=P(O)(O)Oc1ccccc1,Potency,[1],inactive
same,outcome,[2],inactive
same,Potency,[3],inactive
same,Potency,[4],inactive
same,Potency,[5],inactive
same,Potency,[6],inactive
same,Potency,[7],inactive
same,outcome,[8],inactive
same,Potency,[9],inactive
same,Potency,[10],inactive
same,Potency,[12],inactive
same,Potency,[13],inactive
CCCCCCCCCCCC(=O)OCC(O)CO (stereo not given),outcome,[2],inactive
same,Potency,[3],inactive
same,Potency,[4],inactive
same,Potency,[5],inactive
same,Potency,[6],inactive
same,Potency,[7],inactive
same,outcome,[8],inactive
same,Potency,[9],54.9 µM (active)
same,Potency,[11],inactive
same,Potency,[12],inactive
same,Potency,[13],inactive
COc1ccc(C(=O)NCc2ccc(OCCN(C)C)cc2)cc1OC,Potency,[1],inactive
same,outcome,[2],inactive
same,Potency,[3],inactive
same,Potency,[4],inactive
same,Potency,[5],inactive
same,Potency,[6],inactive
same,Potency,[7],inactive
same,outcome,[8],inactive
same,Potency,[9],inactive
same,Potency,[10],inactive
same,Potency,[11],inactive
same,Potency,[13],inactive
ClC1=C(Cl)C1(Cl)Cl,Potency,[1],inactive
same,outcome,[2],inactive
same,Potency,[3],inactive
same,Potency,[4],inactive
same,Potency,[5],inactive
same,Potency,[6],inactive
same,Potency,[7],inactive
same,outcome,[8],inactive
same,Potency,[9],inactive
same,Potency,[10],inactive
same,Potency,[13],inactive
CCOC(=O)Oc1ccc(CCNC(=O)[C@H](CCSC)NC(C)=O)cc1OC(=O)OCC,Potency,[1],inactive
same,outcome,[2],inactive
same,Potency,[3],inactive
same,Potency,[4],inactive
same,Potency,[5],inactive
same,Potency,[6],inactive
same,Potency,[7],inactive
same,outcome,[8],inactive
same,Potency,[9],inactive
same,Potency,[10],inactive
same,Potency,[11],inactive
same,Potency,[13],inactive
CC(=O)Oc1cccc(O)c1,Potency,[1],inactive
same,outcome,[2],inactive
same,Potency,[3],inactive
same,Potency,[4],inactive
same,Potency,[5],inactive
same,Potency,[6],inactive
same,Potency,[7],inactive
same,outcome,[8],inactive
same,Potency,[9],inactive
same,Potency,[10],inactive
same,Potency,[11],inactive
same,Potency,[13],inactive
